In PubChem BioAssay (EPA / NIEHS):
“And” between values parts separate entries of the source, which are not always exact repeats. Equal values may be shown once. The source made the active and inactive calls. How the source made its calls: active means hit-call score of the fitted dose curve at least 0.9, where 1 is the maximum; inactive means score below 0.9.

Test: BSK_IMphg_SRB: Viability Assessment in the BioMAP Diversity Plus: IMphg Assay (AID 2284292);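 further: measured one day after compound addition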
Conditions: primary human endothelial cells with macrophages
Protocol: BSK_IMphg is a cell-based, multiplexed-readout assay that uses venular endothelial cells and macrophages, a human vascular primary cell, with measurements taken at 24 hours after chemical dosing in a microplate: 96-well plate.BSK_IMphg_SRB is an assay component measured in the BSK_IMphg assay. It measures […] related to cell death using Sulforhodamine staining technology.Data from the assay component BSK_IMphg_SRB was analyzed at the endpoint, BSK_IMphg_SRB, in the positive analysis fitting direction relative to DMSO as the negative control and baseline of activity. Using a type of viability reporter, gain or loss-of-signal activity can be used to understand protein changes. To generalize the intended target to other relatable targets, this assay endpoint is annotated to the 'cell morphology' intended target family, where the subfamily is 'cell conformation'.
The levels of cell surface (or secreted, indicated by the prefix "s") biomarker endpoints were measured by ELISA. Overt cytotoxicity to cells in confluent adherent cultures (all systems other than the BT system) was assessed by measuring total protein levels using sulforhodamine B (SRB) staining in parallel cultures at the time of biomarker measurements, indicated as SRB endpoints. For proliferation assays for adherent cell types, individual cell types are cultured at sub-confluence and relative cell numbers quantified by SRB staining at time points optimized for each system (48 h: 3C and CASM3C systems; 72 h: BT and HDF3CGF systems; 96 h: SAg system). SRB was performed by staining cells with 0.1% SRB after fixation with 10% TCA and reading wells at 560 nm.Viability and proliferation of PBMC (T cells) was quantified by Alamar Blue reduction for the SAg and BT systems. For PBMC viability (referred to as PBMC Cytotoxicity within the assay endpoint names), cells were plated (75,000/well in a 96-well plate) and then chemical samples added for 1 h before addition of activators, SEB and TSST-1 (20 ng/mL final concentration each). Cells were incubated for 90 h. Then, Alamar Blue (20 uL/well) (Invitrogen, Cat DAL1100) was added for 6 h, and the plates were read with a fluorescence microplate reader at 546/580 nm (excitation/emission). For PBMC proliferation, cells were plated and activated as above but incubated for only 16 h prior to addition of Alamar Blue. Plates were read after 6 h.

Row | Compound | outcome | AC50
1 | O=C(O)C(F)(OC(F)(F)C(F)(OC(F)(F)C(F)(F)C(F)(F)F)C(F)(F)F)C(F)(F)F (stereo not given) | inactive | 
2 | O=P(O)(O)OCCC(F)(F)C(F)(F)C(F)(F)C(F)(F)C(F)(F)C(F)(F)F | inactive | 
3 | OCC(F)(F)C(F)(F)C(F)(F)C(F)F | inactive | 
4 | O=S(=O)(OCC(F)F)C(F)(F)F | inactive | 
5 | FC(F)(F)C(F)(F)C(F)(F)C(F)(F)C(F)(F)C(F)(F)C(F)(F)C(F)(F)CCS | inactive | 
6 | OCC(F)(F)C(F)(F)C(F)(F)C(F)(F)C(F)(F)C(F)(F)F | inactive | 
7 | O=C(O)C(F)(OC(F)(F)C(F)(OC(F)(F)C(F)(OC(F)(F)C(F)(F)C(F)(F)F)C(F)(F)F)C(F)(F)F)C(F)(F)F (stereo not given) | inactive | 
8 | CCCCCCCCC(F)(F)C(F)(F)C(F)(F)C(F)(F)C(F)(F)C(F)(F)F | inactive | 
9 | FC(F)(F)C(F)(F)CNCC(F)(F)C(F)(F)F | inactive | 
10 | O=C(O)C(F)(F)C(F)(F)OC(F)(F)F | inactive | 
11 | C=CC(=O)OCC(F)(F)C(F)(F)C(F)(F)C(F)(F)C(F)(F)C(F)(F)C(F)(F)F | inactive | 
12 | O=C(O)C(F)(F)C(F)(F)C(F)(F)C(F)(F)C(F)(F)C(F)(F)C(F)(F)C(F)(F)C(F)(F)C(F)(F)C(F)(F)C(F)(F)C(F)(F)F | inactive | 
13 | N=C(N)C(F)(F)C(F)(F)C(F)(F)C(F)(F)C(F)(F)C(F)(F)C(F)(F)F | inactive | 
14 | C=C(C)C(=O)OCC(F)(F)C(F)(F)C(F)(F)F | inactive | 
15 | O=S(=O)(OCCOC(F)(F)F)C(F)(F)F | inactive | 
16 | C=CC(F)(F)C(F)(F)C(F)(F)C(F)(F)C(F)(F)C(F)(F)C(F)(F)C(F)(F)C=C | inactive | 
17 | C=CC(F)(F)C(F)(F)C(F)(F)C(F)(F)C(F)(F)C(F)(F)C(F)(F)C(F)(F)F | inactive | 
18 | C=C(C)C(=O)OCCC(F)(F)C(F)(F)C(F)(F)C(F)(F)C(F)(C(F)(F)F)C(F)(F)F | inactive | 
19 | O=C(O)C(F)(F)C(F)(F)C(F)(F)F | inactive | 
20 | FC(F)(F)C(F)(F)C(F)(F)N(C(F)(F)C(F)(F)C(F)(F)F)C(F)(F)C(F)(F)C(F)(F)F | inactive | 

Row | Compound | outcome | AC50
21 | OCC(F)(F)C(F)(F)C(F)(F)F | inactive | 
22 | NC(=O)C(F)(F)C(F)(F)C(F)(F)C(F)(F)F | inactive | 
23 | CC(C)(C)C(=O)CC(=O)C(F)(F)C(F)(F)C(F)(F)F | inactive | 
24 | CCO[Si](CCC(F)(F)C(F)(F)C(F)(F)C(F)(F)C(F)(F)C(F)(F)F)(OCC)OCC | inactive | 
25 | FC(F)(F)C(F)(F)C(F)(F)C(F)(F)C(F)(F)C(F)(F)CCS | inactive | 
26 | O=C(O)C(F)(F)C(F)(F)C(F)(F)C(F)(F)C(F)(F)C(F)(F)C(F)(F)C(F)(F)C(F)(F)C(F)(F)C(F)(F)C(F)(F)F | inactive | 
27 | O=C(CC(=O)C(F)(F)C(F)(F)F)C(F)(F)F | inactive | 
28 | O=C(O)C(F)(F)C(F)(F)F | inactive | 
29 | Cc1ccc(S(=O)(=O)OCC(F)(F)C(F)(F)C(F)(F)C(F)(F)C(F)(F)C(F)F)cc1 | inactive | 
30 | OCCCC(F)(F)C(F)(F)C(F)(F)C(F)(F)C(F)(F)C(F)(F)C(F)(F)F |  | 51.8 µM (active) and 47.2 µM (active)
31 | FC(F)(F)C(F)(F)C(F)(F)C(F)(F)C(F)(F)CCI | inactive | 
32 | O=C(O)C(F)(F)C(F)(F)C(F)(F)C(F)(F)C(F)(F)C(F)(F)C(F)(F)C(F)(F)Cl |  | 56.6 µM (active) and 47.9 µM (active)
33 | OCC(F)(F)C(F)(F)C(F)(F)C(F)(F)C(F)(F)C(F)F | inactive | 
34 | FC(F)(I)C(F)(F)C(F)(F)C(F)(F)I | inactive | 
35 | O=C(O)C=C(C(F)(F)F)C(F)(F)F | inactive | 
36 | FC(F)(F)C(F)(F)C(F)(F)C(F)(F)C(F)(F)C(F)(F)CC1CO1 (stereo not given) | inactive | 
37 | O=C(Cl)C(F)(F)C(F)(F)C(F)(F)C(F)(F)C(F)(F)C(F)(F)C(F)(F)C(F)(F)F |  | 54.8 µM (active) and 40 µM (active) and 47.8 µM (active)
38 | O=C(O)C(F)(F)C(F)(F)C(F)(F)C(F)(F)C(F)(F)C(F)(F)C(F)(F)C(F)(F)C(F)(F)C(F)F |  | 55.7 µM (active) and 50.4 µM (active)
39 | O=S(=O)(O)C(F)(F)C(F)(F)C(F)(F)C(F)(F)C(F)(F)C(F)(F)C(F)(F)F | inactive | 
40 | C=CC(=O)OCC(F)(F)C(F)(F)C(F)(F)C(F)(F)COC(=O)C=C | inactive | 
